Sfp PPTase inh: inhibitors of Bacillus subtilis Sfp phosphopantetheinyl transferase; Biochemical Sfp PPTase activity, qHTS; Potency, µM, usual class: inhibitors; hit rate 3.5% among 310,000;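 also: the enzyme is Sfp with the accession as filed and its product quenches rhodamine fluorescence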
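Compounds were incubated with enzyme (final 15 nM) for 15 min at room temperature before substrate addition started the reaction. Fluorescence at 525 nm excitation, 598 nm emission was recorded immediately and after 30 minutes.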
Coupling enz: inhibits coupling enzyme system, counter-screen for aldolase hits. coupling enzyme system counterscreen, AmpLite Red fluorescence. activity change, negative = inhibition, % at 58.2 µM, hits read low. hit rate 0.67% among 290,000. AID 2472; in the data active = activity change below about -30%
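Counterscreen of the coupled detection system alone, without aldolase: glyceraldehyde-3-phosphate coupling enzymes plus AmpLite Red readout. Compounds at 57.5 uM final, 10 min RT preincubation, 20 min RT reaction, fluorescence 525/598 nm.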
Tau FP inhib: inhibitors of human tau fibril formation | P10636 | K18 P301L tau heparin fibrillization, Alexa594 FP, 6 h | Potency, µM (titrated, usually from 57.7 µM), actives largely listed as inhibitors | hit rate 0.39% among 280,000 | AID 1468; also: nearly all actives have a fitted effect of over 55% in size
Target sequence (P10636 561-689 P618L limits assumed): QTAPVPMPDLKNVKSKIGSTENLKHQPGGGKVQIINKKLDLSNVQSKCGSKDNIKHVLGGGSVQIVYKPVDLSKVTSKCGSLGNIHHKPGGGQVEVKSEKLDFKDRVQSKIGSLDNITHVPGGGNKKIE
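Read-out: fluorescence polarization of Alexa 594-labeled tau (0.24 uM), 555 nm excitation, 632 nm emission. Mixtures held 15 uM unlabeled K18 P301L, compound and 20 uM heparin, pH 7 acetate buffer, incubated 6 hr at 37 C.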
Tau fluor cs: counter-screen for tau fibril formation inhibitors; tau K18 P301L Alexa594 fluorescence, heparin fibrillization; Potency, µM (series often up to 57.7 µM); hit rate 0.93% among 280,000; also: nearly all actives have a fitted effect of over 55% in size
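Human K18 P301L tau (15 uM unlabeled plus 0.24 uM Alexa 594-labeled, final) in 100 mM sodium acetate pH 7 was mixed with compound and 20 uM heparin and incubated 6 hr at 37 C.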
Tau fibril ThT: blocks human tau fibril formation measured by thioflavin T; P10636; recombinant tau K18 P301L (four-repeat tau fragment), heparin-induced fibrillization, ThT fluorescence; Potency, µM (top dose mostly 57.4 µM), most hits filed as inhibitors; hit rate 2.1% among 270,000; AID 1460; also: nearly all actives have a fitted effect of over 55% in size
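Aggregation was driven by heparin (20 uM final) acting on recombinant tau […] bearing P301L in 100 mM sodium acetate pH 7; fibrils were detected with Thioflavin T.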
JMJD2E inh: blocks human JMJD2E demethylase activity | B2RXH2 | JMJD2E catalytic domain, FDH-coupled NADH fluorescence (FDH is formaldehyde dehydrogenase) | Potency, µM (top dose mostly 57.1 µM), hits mostly inhibitors | hit rate 1.6% among 230,000 | AID 2147; active = well fitted inhibition curve with a large enough effect, not every such curve was filed as active; inconclusive = small, poorly fitted or top-dose-only effect, or another doubt; inactive = no such curve, though single readings can be large or run the other way; also: nearly all actives have a fitted effect of over 50% in size
Target sequence (B2RXH2 1-337 limits assumed): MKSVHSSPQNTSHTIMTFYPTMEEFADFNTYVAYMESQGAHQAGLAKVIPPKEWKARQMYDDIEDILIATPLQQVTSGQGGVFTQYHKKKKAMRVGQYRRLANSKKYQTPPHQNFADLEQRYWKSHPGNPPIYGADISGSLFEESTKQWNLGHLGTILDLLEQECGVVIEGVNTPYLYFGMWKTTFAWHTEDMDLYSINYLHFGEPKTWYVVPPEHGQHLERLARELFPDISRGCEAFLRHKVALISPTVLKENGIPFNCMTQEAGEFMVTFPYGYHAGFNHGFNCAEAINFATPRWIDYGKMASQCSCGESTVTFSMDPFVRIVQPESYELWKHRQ
Numbers stand for hits; 0 = inactive; ? = inconclusive; - = no result shown; [ ] = another dose, or the depositor's remark. A selection: hits, their analogues and other compounds. The true share with any hit is near 5.3%. Unless noted, calls follow the shape of the dose curve; as a rule, active = well fitted curve in the direction sought with a large enough effect; inconclusive = small, poorly fitted or top-dose-only effect, or another doubt; inactive = no such curve, though single readings can be large; an effect the other way counts as inactive or inconclusive.

SMILES	Sfp PPTase inh	Coupling enz	Tau FP inhib	Tau fluor cs	Tau fibril ThT	JMJD2E inh
c1ccc(CNc2nc(CN3CCOCC3)nc3scc(-c4ccccc4)c23)cc1	?	0	0	0	0	0
COc1ccc(-c2cc(C(F)(F)F)nc(SCC(=O)N3CCCCC3)n2)cc1OC	-	-	0	0	0	-
c1ccc(OCc2nn3c(Cn4nnc5ccccc54)nnc3s2)cc1	13µM	0	0	0	0	0
CCOc1cc(/C=C2\CCC/C(=C\c3cc(Cl)c(O)c(OCC)c3)C2=O)cc(Cl)c1O	0	0	?	?	8.91µM	0
CC1=C(C(=O)Nc2ccccc2)C(c2ccccn2)n2nc(SCc3ccccc3)nc2N1 (stereo not given)	-	-	0	0	0	-
CC(C)c1nc(N2CCN(C(=O)c3ccccc3)CC2)c(C#N)c2c1COC(C)(C)C2	0	0	0	0	0	?
Cn1c(C(=O)N2CCCC2)cc2c(=O)n(C)c3ccccc3c21	0	0	0	0	0	0
Nc1nc(Nc2ccccc2F)sc1C(=O)c1ccc(Cl)cc1	-	-	0	15.8µM[quencher]	25.1µM	-
COc1cccc(Cn2c(=O)cnc3cnc(OC)nc32)c1	0	0	-	-	-	-
O=C(c1csnn1)N1CCC2(CCCN(c3ccccn3)C2)CC1	0	0	-	-	-	-
CCN1CCN(c2nc3ccccc3nc2C(C#N)S(=O)(=O)c2ccc(C)cc2)CC1 (stereo not given)	0	0	0	0	0	0
O=[N+]([O-])c1cccc(-c2csc(Nc3ccccc3)n2)c1	0	0	0	25.1µM[quencher]	?	0
CCOC(=O)c1cc(-c2ccccc2)n(CCC(=O)NCCc2ccc(C)cc2)c1C	-	-	0	0	0	-
COc1cc(OC)cc(-c2nc3ccccc3c(=O)n2OC(=O)c2ccccc2C)c1	0	0	0	0	?	0
CC1OC(OCC2OC(Oc3c(-c4ccc(OCCO)c(OCCO)c4)oc4cc(OCCO)cc(O)c4c3=O)C(O)C(O)C2O)[C@@H](O)C(O)C1O (stereo not given in full)	0	0	0	0	0	0
Oc1c(CN2CCN(c3ccccc3)CC2)cc(Br)c2cccnc12	0	0	0	0	0	?
O=C(N/N=C/c1ccc(-c2ccc([N+](=O)[O-])cc2)o1)C(O)c1ccccc1 (stereo not given)	0	0	0	?	16µM	0
COc1cc(CN2CCN(CCCc3ccccc3)C(CCO)C2)cc(OC)c1O (stereo not given)	0	-41	-	-	-	-
COc1cccc([C@@H]2Oc3ccc(OC)cc3C[C@H]2OC(=O)NCc2ccco2)c1	0	0	0	0	0	0
Cc1onc(-c2ccccc2)c1C(=O)NC(=S)NNC(=O)c1ccc(O)cc1O	0	0	?	0	?	11µM
Clc1ccccc1-c1nn2c(Cn3cnc4ccccc43)nnc2s1	45µM	0	0	0	0	0
CC(=O)Nc1ccc2nc(-c3ccccn3)[nH]c2c1	50µM	0	0	0	0	?
O=C(Nc1cccs1)NC1CCCC1	0	0	?	0	?	0
Cc1c(O)c2ccccc2oc1=O	0	0	0	0	-	?
Cc1ccc(N2CC(C(=O)Nc3ncc([N+](=O)[O-])s3)CC2=O)cc1 (stereo not given)	0	0	-	-	-	-
SMILES	Sfp PPTase inh	Coupling enz	Tau FP inhib	Tau fluor cs	Tau fibril ThT	JMJD2E inh
Cc1nc(SCc2ccc(F)cc2)c2oc3ccccc3c2n1	0	0	?	0	0	0
CCOC(=O)CC1C(=O)NCCN1c1nc2c(C)cccn2c(=O)c1/C=C1\SC(=S)N(CC(C)C)C1=O (stereo not given)	0	0	0	0	10µM	0
Cc1ccc(C(=O)/C=C/c2cn(CC(O)CN3CCOCC3)c3ccccc23)cc1 (stereo not given)	0	0	0	0	?	0
CCN(CC)C(=O)C1=C(C)NC(=S)NC1c1cccs1 (stereo not given)	0	0	0	0	0	0
COc1cccc(-c2nnc3n2N=C(c2ccc(OC)cc2OC)CS3)c1	45µM	0	-	-	-	-
COc1ccc2[nH]c(C(=O)c3ccccc3)cc2c1	0	0	0	0	0	0
C=CCc1cccc(CNc2nc3ccccc3n2CCC)c1O	0	0	0	14.1µM[quencher]	0	0
CC(=O)NN1C(=O)/C(=C\c2ccccc2)SC1=S	0	-	0	0	0	0
CCOc1ccccc1CNC(=O)c1cccn1-c1nnc(N2CCCC2)s1	-	-	0	0	0	-
COc1ccc2nc(/C(C#N)=C\c3ccc(Oc4ccc([N+](=O)[O-])cn4)cc3)[nH]c2c1	0	0	0	?	5µM	0
O=C(O)CCCn1c(=S)[nH]c2c(sc3ccc([N+](=O)[O-])cc32)c1=O	45µM	0	0	0	?	0
COc1cc2c(cc1OC)C(c1ccc(Cl)cc1)N(c1cccc(C#N)c1)C(=O)C2 (stereo not given)	-	-	0	0	0	-
O=C(N/N=C/c1cc(Cl)cc([N+](=O)[O-])c1O)c1ccccc1NS(=O)(=O)c1cccs1	0	0	0	0	11.2µM	6.31µM
CCOc1ccc2nc(/N=C/c3c(C)[nH]n(-c4ccc(C)cc4)c3=O)sc2c1	0	0	0	0	?	0
COc1cccc(N2CCN(Cc3cc(=O)oc4cc(C)ccc34)CC2)c1	-	-	0	0	?	-
COc1cc(OC)cc(-c2nnc(SCc3ccc(C(=O)O)cc3)o2)c1	50µM	0	-	-	-	-
CC(=O)/C=C\C1[C@]2(C)CCCC(C)(C)C2CC[C@@]1(C)O (stereo not given in full)	0	0	0	0	0	0
CNC(=O)c1c(NC(=O)/C=C/c2ccccc2)sc2c1CCC2	-	-	0	?	14µM	-
CCCCCCCCCCCCCCCCSCC(COC)COP(=O)([O-])OCC[N+](C)(C)C (stereo not given)	0	0	-	-	-	-
C[Si](C)(C)C#Cc1ccccc1NC(=S)Nc1ccccc1	79µM	0	0	?	?	?
C/C(=C\c1cccc(Br)c1)C(=O)c1c(C)cc(C)[nH]c1=O	0	0	-	-	-	-
Cc1cc2c(nc1C)CCCN2C[C@H](C)O/N=C\[C@@H](C)[C@H](OCc1ccccc1)C(C)C	0	0	0[11.6 µM]	0[11.6 µM]	0[11.5 µM]	-
COc1ccc(Cn2c(SCc3ccc(C)cc3)nc3cc(OC)c(OC)cc3c2=N)cc1Cl	4µM	0	0	0	?	0
COc1cc(/C=C2\SC(c3ccc(C)cc3)=NC2=O)ccc1O	22.4µM	0	?	?	14.1µM	0
CN(C)c1ccc(NC(=O)c2sc(SCC(=O)Nc3nccs3)nc2N)cc1	0	0	0	14µM[quencher]	4µM	0
Cc1cc(C)c2oc(-c3ccc(C)c(NC(=S)NC(=O)/C=C/c4ccco4)c3)nc2c1	40µM	0	0	0	0	0
[C-]#[N+]/C(C#N)=C\c1cc(C(C)(C)C)c(O)c(C(C)(C)C)c1	45µM	0	?	?	25µM	0
CCOC(=O)c1c(N)sc(C(=O)OC)c1C	56.2µM	0	0	0	?	0
COc1ccc(S(=O)(=O)Nc2c(C(=O)O)[nH]c3ccc(OC)cc23)c(OC)c1	25µM	0	-	-	-	-

From PubChem
